Measured values: PubChem BioAssay (EPA / NIEHS)
The source holds several records for some structures; these can differ, active in one and inactive in another. Calls of active or inactive are those of the source. Rule for the calls: active = hit-call score of the fitted dose curve at least 0.9, where 1 is the maximum; inactive = score below 0.9.

How the values were obtained:
[1] = IUF_NPC1_viability_72hr: Viability Assessment at 72 hours in the Leibniz Research Institute for Environmental Medicine (IUF) Neural Progenitor Cell Proliferation Assay (NPC1) (AID 2284209)
Protocol: IUF_NPC1 is a cell-based, multiplexed assay that uses hNPC, a human primary neural progenitor cells, with measurements taken at 72 hours after chemical dosing in a 96-well plate. Human neural progenitor cells (hNPC) are generated from human fetal brain cortex at gestational week (GW) 16-19. Grown in suspension culture and under proliferative conditions (proliferation media and growth factors), these cells represent neural progenitor cell proliferation. In the NPC1 assay, hNPC's are exposed to the test compound for 72h. Cell proliferation is assessed as an increase in sphere area using automated phase contrast imaging and as incorporation of Bromodeoxyuridine (BrdU) during DNA synthesis using a luminescence-based cell proliferation ELISA. In parallel, the cell viability is assessed using an alamar blue viability assay and the cytotoxicity using a lactate dehydrogenase dependent membrane integrity assay.IUF_NPC1_viability_72hr is one of 4 assay components measured from the IUF_NPC1 assay. It is designed to measure cell viability assessed as mitochondria-dependent reduction of resazurin to resorufin using the alamar blue cell viability assay. Viability is measured as a fluorescence signal (relative fluorescence unit) in a multiplate reader. […]

[2] = CCTE_Mundy_HCI_Cortical_Synap_Neur_Matur_NeuriteSpotCountPerNeuriteLength: CCTE's Synaptogenesis and Neurite Maturation Assay in rat cortical cells for Neurite Spot Count per Neurite Length, Mundy Lab (AID 2284210)
Summary of the method: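 Neurite-associated synapse density (synaptophysin puncta per unit neurite length) is measured by fluorescence high-content imaging in rat cortical cultures treated from DIV 7 and fixed at DIV 12, with DMSO as negative control.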

[3] = CCTE_Mundy_HCI_Cortical_Synap_Neur_Matur_BPCount: CCTE's Synaptogenesis and Neurite Maturation Assay in rat cortical cells for Branch Point Count, Mundy Lab (AID 2284211)
Summary of the method: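 In this multiplexed morphology assay, cortical cells from rat receive chemicals at DIV 7 and are fixed at DIV 12, then immunostained and imaged; branch points are counted, with DMSO as baseline.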

[4] = CCTE_Mundy_HCI_Cortical_NOG_NeuriteCount: CCTE's Neurite Outgrowth Assay in rat cortical cells for Neurite Count, Mundy Lab (AID 2284212);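 note: cells fixed about two days after chemical exposure began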
Summary of the method: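 Rat cortical primary cells; compound added 2 h post-plating, 1/10 dilution of working solution. Anti-betaIII-tubulin/AF488 ICC; ArrayScan neurite count vs DMSO.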

[5] = CCTE_Mundy_HCI_Cortical_NOG_NeuriteLength: CCTE's Neurite Outgrowth Assay in rat cortical cells for Neurite Length, Mundy Lab (AID 2284213);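 for AC50: neurites imaged about 48 to 50 h after chemical exposure began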
Summary of the method: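 First, rat primary cortical cells were plated and, 2 h later, given test chemical as a 1/10 dilution. Finally, βIII-tubulin immunostaining enabled automated imaging of neurite length.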

[6] = CCTE_Mundy_HCI_Cortical_Synap_Neur_Matur_NeuriteLength: CCTE's Synaptogenesis and Neurite Maturation Assay in rat cortical cells for Neurite Length, Mundy Lab (AID 2284214)
Summary of the method: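 DMSO-normalised neurite length, from high-content imaging of anti-MAP2-stained rat cortical cells fixed at DIV 12. Glia were suppressed with AraC (DIV 5) before chemical exposure from DIV 7.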

[7] = CCTE_Mundy_HCI_Cortical_Synap_Neur_Matur_NeuriteSpotCountPerNeuron: CCTE's Synaptogenesis and Neurite Maturation Assay in rat cortical cells for Neurite Spot Count per Neuron Count, Mundy Lab (AID 2284215)
Summary of the method: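 Rat cortical primary cultures; AraC DIV 5 to arrest glia; dosing + media change DIV 7; fixed DIV 12. Anti-MAP2/anti-synaptophysin, Hoechst nuclei; HCI puncta count per neuron, positive fitting direction vs DMSO.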

[8] = CCTE_Mundy_HCI_Cortical_Synap_Neur_Matur_SynapseCount: CCTE's Synaptogenesis and Neurite Maturation Assay in rat cortical cells for Synapse Count, Mundy Lab (AID 2284218)
Summary of the method: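 Endpoint: synapses/neuron by HCI (synaptophysin puncta on MAP2-labelled neurites, Hoechst nuclei). Rat primary cortical cells, AraC DIV 5, dosed DIV 7, fixed DIV 12; DMSO negative control.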

[9] = CCTE_Mundy_HCI_Cortical_Synap_Neur_Matur_NeuriteCount: CCTE's Synaptogenesis and Neurite Maturation Assay in rat cortical cells for Neurite Count, Mundy Lab (AID 2284222);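 note: exposure from day 7 to day 12 in vitro with readout at day 12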
Summary of the method: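 Rat primary cortical cells; AraC added at DIV 5, chemicals dosed with media change at DIV 7 through DIV 12. MAP2/synaptophysin/Hoechst immunostaining, high-content imaging of neurite number; fitted relative to DMSO.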

[10] = TAMU_PeakParms_SingleDonor1434_Chronotropy: Texas A&M University (TAMU) 1.5-hr Human Induced Pluripotent Stem Cell (iPSC)-derived Cardiomyocytes Calcium (Ca+2) Flux Assay for Cardiotoxicity: Chronotropy (changes in peak frequency) (AID 2284217); conditions: actives raise or lower the signal
Summary of the method: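 iPSC-derived cardiomyocytes (single donor 1434) dosed at 0.2, 1, 10 and 100 uM in 0.5% DMSO for 1.5 h at 37C; Ca2+ dye fluorescence gave average beat frequency. Zero-beat points removed; bidirectional fit versus DMSO, POD as EC05.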

Measured: AC50

CC1(C)S[C@@H]2[C@H](NC(=O)COc3ccccc3)C(=O)N2[C@H]1C(=O)O
not listed: [10]
inactive: all other assays above

N[C@H]1C(O)O[C@H](CO)[C@H](O)[C@@H]1O (some centres undefined)
not listed: [1] | [10]
inactive: all other assays above

Nc1ncn([C@@H]2O[C@H](CO)[C@@H](O)[C@H]2O)c(=O)n1
inactive: [1] | [2] | [3] | [4] | [5] | [6] | [7] | [8] | [9]
active: [5] 7.87 µM

c1ccc2c(c1)ccc1cc3c(ccc4ccccc43)cc12
active: [10] 50 µM

O=C(O)CCCC[C@@H]1SC[C@@H]2NC(=O)N[C@@H]21
inactive: [10]
